From PubChem BioAssay (NCATS) come the findings set out here.

Inconclusive results are not listed. Activity calls are given as the source filed them. Calls come from the whole dose curve; as a rule, active = well fitted inhibition curve with a large enough effect; inconclusive = small, poorly fitted or top-dose-only effect; inactive = flat fitted curve, though single readings scatter.

The test system of this assay is CRL-7250. Put plainly: qHTS assay to identify novel small-molecules to repurpose for Merkel cell carcinoma treatment (AID 1296009). Note: nearly all actives have a fitted effect of over 60% in size. Particulars: MCC and control cell lines, CellTiter-Glo viability, 72 h; at 44.8 µM (top of the series) unless noted. In outline:
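Luminescence from CellTiter-Glo, read 10 min after addition at room temperature, reported viability following a 72 hr, 37 degree celsius treatment with NPC or MIPE compounds in titration; values normalized to plate controls.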
(In general: In qHTS, concentration-response curves come from the screen itself.)
Regarding `O=C(NC(Cc1cc(=O)[nH]c2ccccc12)C(=O)O)c1ccc(Cl)cc1` (stereo unspecified), the compound was classed as inactive.

Consider `Nc1ncnc2nc[nH]c12`, for which the result was inactive.

In the case of `CCCCOCCOC(=O)c1cccnc1`, the outcome was inactive.

For `CCC[C@@]1(CCc2ccccc2)CC(O)=C([C@H](CC)c2cccc(NS(=O)(=O)c3ccc(C(F)(F)F)cn3)c2)C(=O)O1`, the compound was classed as inactive.

As for `O=C(O)CCCC[C@@H]1SC[C@@H]2NC(=O)N[C@@H]21`, the compound was classed as inactive.

Regarding `CCC1=C(C)CN(C(=O)NCCc2ccc(S(=O)(=O)NC(=O)NC3CCC(C)CC3)cc2)C1=O` (stereo unspecified), the outcome was inactive.

For `CC(C(=O)O)c1ccc2c(c1)CC(=O)c1ccccc1S2` (stereo unspecified), the result was inactive.

In the case of `CCNC(=O)/C=C/c1cccc(Br)c1`, the compound was classed as inactive.

In the case of `Cc1cc(OI)c(C(C)C)cc1-c1cc(C(C)C)c(OI)cc1C`, the call was inactive.

With `O=[N+]([O-])c1cncn1CCN1CCOCC1`, the outcome was inactive.

With `CC[C@H]1OC(=O)[C@H](C)[C@@H](O[C@H]2C[C@@](C)(OC)[C@@H](O)[C@H](C)O2)[C@H](C)[C@@H](O[C@@H]2O[C@H](C)C[C@H](N(C)C)[C@@H]2O)[C@](C)(O)C[C@@H](C)CN(C)[C@H](C)[C@@H](O)[C@]1(C)O`, the compound was classed as inactive.

Take `CCCCCCCCCCOc1cc2c(=O)c(C(=O)OCC)c[nH]c2cc1OCC`: the outcome is “inactive [at 4.96 µM]”.

On to `CC(=O)O[C@]1(C(C)=O)CC[C@H]2[C@@H]3C[C@H](C)C4=CC(=O)CC[C@]4(C)[C@H]3CC[C@@]21C`, for which the compound was called inactive.

On to `CCOc1ncc(F)c(=O)[nH]1`, for which the compound was called inactive.

Turning to `Oc1ccccc1-c1nnco1`, the compound was called inactive.

For `COc1ccc2c(c1)c(CC(=O)OC/C=C(\C)CC/C=C(\C)CCC=C(C)C)c(C)n2C(=O)c1ccc(Cl)cc1`, the outcome was inactive.
